Activity calls are given as the source filed them. How the source made its calls: active means hit-call score of the fitted dose curve at least 0.9, where 1 is the maximum; inactive means score below 0.9.
Assays:
[1] = CEETOX_H295R_CORTISOL: CeeTox H295R High-throughput Steroidogenesis Assay for Cortisol (AID 2283438); details: actives raise or lower the signal;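 further: cortisol secreted into medium quantified by LC-MS/MS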
How it was run: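 Forskolin 10 uM 48 h prestim → test cmpd in DMSO (0.1% final) 48 h → medium MTBE-extracted → LC-MS/MS cortisol vs 7-pt std curve. Gain/loss of signal fitted vs DMSO. MTT viability in same wells.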

[2] = CEETOX_H295R_DOC: CeeTox H295R High-throughput Steroidogenesis Assay for DOC (AID 2283439); details: actives raise or lower the signal
How it was run: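 Readout: 11-deoxycorticosterone in culture medium by reverse-phase C18 HPLC with ESI+ tandem MS after MTBE extraction. Cells: H295R, forskolin-primed (10 uM, 48 h), chemical-treated 48 h; DMSO 0.1% final. Activity fitted bidirectionally versus DMSO.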

[3] = CEETOX_H295R_ESTRADIOL: CeeTox H295R High-throughput Steroidogenesis Assay for Estradiol (AID 2283440); details: actives raise or lower the signal;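 further: estradiol secreted into medium quantified by LC-MS/MS after dansyl derivatisation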
How it was run: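 Estradiol in spent medium measured by LC-MS/MS after dansyl chloride derivatisation. Forskolin-primed (10 uM, 48 h) human adrenal H295R cells received test chemical 48 h at 0.1% DMSO; concentrations lowered until MTT viability >/=70%.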

[4] = CEETOX_H295R_ESTRONE: CeeTox H295R High-throughput Steroidogenesis Assay for Estrone (AID 2283441); details: actives raise or lower the signal;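 further: human adrenal H295R cells prestimulated with forskolin for two days; estrone secreted into medium measured by LC-MS/MS after dansyl derivatization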
How it was run: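 H295R cells prestimulated 48 h with 10 uM forskolin, then exposed 48 h to chemicals in 0.1% DMSO final; estrone in medium extracted with MTBE, dansyl-derivatized, quantified by HPLC-MS/MS; bidirectional fitting versus DMSO, viability by MTT.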

[5] = CEETOX_H295R_PROG: CeeTox H295R High-throughput Steroidogenesis Assay for Progesterone (PROG) (AID 2283442); details: actives raise or lower the signal
How it was run: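 Progesterone secreted by human H295R cells was measured by LC-MS/MS following 48 h chemical exposure at 0.1% DMSO, preceded by 48 h forskolin (10 uM) stimulation. Same-well MTT viability; cytotoxic concentrations diluted 10- or 100-fold and retested.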

[6] = read-out: Fatty acid synthase (Homo sapiens) (UniProt P49327); assay: LTEA_HepaRG_FASN: Life Technologies and Expression Analysis (LTEA) Assay for Fatty Acid Synthase (FASN) using HepaRG (AID 2283448); details: mRNA level, 48 h; actives raise or lower the signal;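 on AC50: differentiated human HepaRG liver cells in serum-free induction medium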
How it was run: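 FASN expression changes, up or down relative to 0.5% DMSO, were measured by qRT-PCR in human HepaRG cells after 48 h treatment with chemicals at eight concentrations (half-log steps from 100 uM).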

[7] = read-out: Cyclin Dependent Kinase Inhibitor 1A (CDKN1A), CDKN1A (gene 1026); assay: LTEA_HepaRG_CDKN1A: Life Technologies and Expression Analysis (LTEA) Assay for Cyclin Dependent Kinase Inhibitor 1A (CDKN1A) using HepaRG (AID 2283450); details: mRNA level, 48 h; actives raise or lower the signal
How it was run: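 Expression quantified by Fluidigm qRT-PCR with ACTB, GAPDH and POLR2A normalization, fitted bidirectionally against 0.5% DMSO. Cells: HepaRG, plated 48 h then treated 48 h in serum-free induction medium, top concentration 100 uM with half-log dilutions.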

[8] = read-out: Cyclin D1 (CCND1), CCND1 (gene 595); assay: LTEA_HepaRG_CCND1: Life Technologies and Expression Analysis (LTEA) Assay for Cyclin D1 (CCND1) using HepaRG (AID 2283451); details: mRNA level, 48 h; actives raise or lower the signal;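 on AC50: differentiated human HepaRG liver cells in serum-free induction medium; TaqMan qRT-PCR transcript level normalised to ACTB GAPDH and POLR2A housekeeping genes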
How it was run: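 Expression of CCND1 was quantified by qRT-PCR on Fluidigm arrays using ACTB, GAPDH and POLR2A as reference genes. HepaRG cultures, plated 48 h beforehand, were dosed for 48 h at up to 100 uM (half-log, 8 points) in 0.5% DMSO.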

[9] = read-out: catalase (CAT), CAT (gene 847); assay: LTEA_HepaRG_CAT: Life Technologies and Expression Analysis (LTEA) Assay for catalase (CAT) using HepaRG (AID 2283452); details: mRNA level, 48 h; actives raise or lower the signal;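 on AC50: TaqMan qRT-PCR signal normalized to ACTB GAPDH and POLR2A housekeeping genes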
How it was run: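 Expression of CAT was quantified by TaqMan qRT-PCR with ACTB/GAPDH/POLR2A normalization after 48 h chemical exposure of HepaRG. Eight-point half-log series, top 100 uM, in 0.5% DMSO; gain or loss fitted against vehicle.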

[10] = read-out: flavin-containing dimethylaniline monooxygenases 3 (FMO3), FMO3 (gene 2328); assay: LTEA_HepaRG_FMO3: Life Technologies and Expression Analysis (LTEA) Assay for flavin-containing dimethylaniline monooxygenases 3 (FMO3) using HepaRG (AID 2283453); details: mRNA level, 48 h; actives raise or lower the signal;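 on AC50: differentiated human HepaRG liver cells in serum-free induction medium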
How it was run: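 Differentiated HepaRG cells in serum-free induction medium, exposed 48 h in duplicate to 8 half-log concentrations up to 100 uM in 0.5% DMSO. FMO3 mRNA by qRT-PCR, normalized to ACTB, GAPDH, POLR2A; bidirectional fit vs DMSO.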

[11] = read-out: Cytochrome P450 (CYP1A1), CYP1A1 (gene 1543); assay: LTEA_HepaRG_CYP1A1: Life Technologies and Expression Analysis (LTEA) Assay for Cytochrome P450 (CYP1A1) using HepaRG (AID 2283454); details: mRNA level, 48 h; actives raise or lower the signal
How it was run: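 CYP1A1 transcript levels measured by Fluidigm qRT-PCR against three housekeeping genes, 48 h after chemical dosing of human HepaRG cells (highest concentration 100 uM, half-log steps, 0.5% DMSO vehicle). Gain or loss of signal fitted relative to DMSO.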

[12] = read-out: CFLAR gene, CFLAR (gene 8837); assay: LTEA_HepaRG_CFLAR: Life Technologies and Expression Analysis (LTEA) Assay for CFLAR gene using HepaRG (AID 2283455); details: mRNA level, 48 h; actives raise or lower the signal
How it was run: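 HepaRG, 48 h exposure, 8-pt conc-response (100 uM top, half-log), 0.5% DMSO vehicle, duplicates. CFLAR expression by qRT-PCR; ACTB/GAPDH/POLR2A normalization; gain or loss fit vs DMSO baseline.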

[13] = read-out: Forkhead box O1 (FOXO1), FOXO1 (gene 2308); assay: LTEA_HepaRG_FOXO1: Life Technologies and Expression Analysis (LTEA) Assay for Forkhead box O1 (FOXO1) using HepaRG (AID 2283456); details: mRNA level, 48 h; actives raise or lower the signal
How it was run: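 Readout is FOXO1 transcript level by multiplexed qRT-PCR against three housekeeping genes, curve-fitted in both directions relative to 0.5% DMSO vehicle. Human HepaRG cultures received chemicals for 48 h, up to 100 uM in half-log steps.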

[14] = read-out: growth arrest and DNA damage 45 (GADD45A), GADD45A (gene 1647); assay: LTEA_HepaRG_GADD45A: Life Technologies and Expression Analysis (LTEA) Assay for growth arrest and DNA damage 45 (GADD45A) using HepaRG (AID 2283458); details: mRNA level, 48 h; actives raise or lower the signal
How it was run: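 Cells plated and cultured 48 h, switched to serum-free induction medium, then dosed for 48 h (100 uM top, half-log dilutions, 0.5% DMSO). RNA was isolated and transcript measured by Fluidigm qRT-PCR.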

[15] = read-out: Forkhead box O3 (FOXO3), FOXO3 (gene 2309); assay: LTEA_HepaRG_FOXO3: Life Technologies and Expression Analysis (LTEA) Assay for Forkhead box O3 (FOXO3) using HepaRG (AID 2283459); details: mRNA level, 48 h; actives raise or lower the signal
How it was run: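 HepaRG, 48 h post-dose; 8 conc., half-log from 100 uM, 0.5% DMSO, duplicates; serum-free induction medium. Readout: FOXO3 mRNA, TaqMan qRT-PCR, housekeeping-normalized. Bidirectional curve fit vs DMSO baseline.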

[16] = read-out: ABC Transporter (ABCB1), ABCB1 (gene 5243); assay: LTEA_HepaRG_ABCB1: Life Technologies and Expression Analysis (LTEA) Assay for ABC Transporter (ABCB1) using HepaRG (AID 2283460); details: mRNA level, 48 h; actives raise or lower the signal
How it was run: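 Expression of ABCB1 was quantified by qRT-PCR against three housekeeping genes after human HepaRG cultures received test chemicals for 48 hours. Concentrations spanned eight half-log steps topping at 100 uM in 0.5% DMSO; gain or loss of signal was fitted relative to vehicle.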

[17] = read-out: ABC Transporter (ABCC3), ABCC3 (gene 8714); assay: LTEA_HepaRG_ABCC3: Life Technologies and Expression Analysis (LTEA) Assay for ABC Transporter (ABCC3) using HepaRG (AID 2283462); details: mRNA level, 48 h; actives raise or lower the signal
How it was run: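 Transcript level by TaqMan qRT-PCR, normalised to three housekeeping genes, fitted in both directions relative to vehicle. Chemicals tested in duplicate at eight half-log concentrations up to 100 uM for 48 h on HepaRG cells (0.5% DMSO).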

[18] = read-out: ABC Transporter (ABCC2), ABCC2 (gene 1244); assay: LTEA_HepaRG_ABCC2: Life Technologies and Expression Analysis (LTEA) Assay for ABC Transporter (ABCC2) using HepaRG (AID 2283464); details: mRNA level, 48 h; actives raise or lower the signal
How it was run: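 Endpoint is ABCC2 transcript level from qRT-PCR, normalized to three housekeeping genes and fitted bidirectionally relative to DMSO. Human HepaRG cells received test chemical for 48 h at up to 100 uM (8 points, half-log steps, 0.5% DMSO), duplicate wells.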

[19] = read-out: Cyclin D2 (CCND2), CCND2 (gene 894); assay: LTEA_HepaRG_CCND2: Life Technologies and Expression Analysis (LTEA) Assay for Cyclin D2 (CCND2) using HepaRG (AID 2283449); details: mRNA level, 48 h; actives raise or lower the signal
How it was run: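 Read-out is CCND2 mRNA level measured by qRT-PCR in human HepaRG liver cells and normalised to three housekeeping genes. Chemicals were applied for 48 h at up to 100 uM, with gain or loss fitted relative to 0.5% DMSO.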

Fatty acid synthase (Homo sapiens), sequence (P49327 whole entry, looked up): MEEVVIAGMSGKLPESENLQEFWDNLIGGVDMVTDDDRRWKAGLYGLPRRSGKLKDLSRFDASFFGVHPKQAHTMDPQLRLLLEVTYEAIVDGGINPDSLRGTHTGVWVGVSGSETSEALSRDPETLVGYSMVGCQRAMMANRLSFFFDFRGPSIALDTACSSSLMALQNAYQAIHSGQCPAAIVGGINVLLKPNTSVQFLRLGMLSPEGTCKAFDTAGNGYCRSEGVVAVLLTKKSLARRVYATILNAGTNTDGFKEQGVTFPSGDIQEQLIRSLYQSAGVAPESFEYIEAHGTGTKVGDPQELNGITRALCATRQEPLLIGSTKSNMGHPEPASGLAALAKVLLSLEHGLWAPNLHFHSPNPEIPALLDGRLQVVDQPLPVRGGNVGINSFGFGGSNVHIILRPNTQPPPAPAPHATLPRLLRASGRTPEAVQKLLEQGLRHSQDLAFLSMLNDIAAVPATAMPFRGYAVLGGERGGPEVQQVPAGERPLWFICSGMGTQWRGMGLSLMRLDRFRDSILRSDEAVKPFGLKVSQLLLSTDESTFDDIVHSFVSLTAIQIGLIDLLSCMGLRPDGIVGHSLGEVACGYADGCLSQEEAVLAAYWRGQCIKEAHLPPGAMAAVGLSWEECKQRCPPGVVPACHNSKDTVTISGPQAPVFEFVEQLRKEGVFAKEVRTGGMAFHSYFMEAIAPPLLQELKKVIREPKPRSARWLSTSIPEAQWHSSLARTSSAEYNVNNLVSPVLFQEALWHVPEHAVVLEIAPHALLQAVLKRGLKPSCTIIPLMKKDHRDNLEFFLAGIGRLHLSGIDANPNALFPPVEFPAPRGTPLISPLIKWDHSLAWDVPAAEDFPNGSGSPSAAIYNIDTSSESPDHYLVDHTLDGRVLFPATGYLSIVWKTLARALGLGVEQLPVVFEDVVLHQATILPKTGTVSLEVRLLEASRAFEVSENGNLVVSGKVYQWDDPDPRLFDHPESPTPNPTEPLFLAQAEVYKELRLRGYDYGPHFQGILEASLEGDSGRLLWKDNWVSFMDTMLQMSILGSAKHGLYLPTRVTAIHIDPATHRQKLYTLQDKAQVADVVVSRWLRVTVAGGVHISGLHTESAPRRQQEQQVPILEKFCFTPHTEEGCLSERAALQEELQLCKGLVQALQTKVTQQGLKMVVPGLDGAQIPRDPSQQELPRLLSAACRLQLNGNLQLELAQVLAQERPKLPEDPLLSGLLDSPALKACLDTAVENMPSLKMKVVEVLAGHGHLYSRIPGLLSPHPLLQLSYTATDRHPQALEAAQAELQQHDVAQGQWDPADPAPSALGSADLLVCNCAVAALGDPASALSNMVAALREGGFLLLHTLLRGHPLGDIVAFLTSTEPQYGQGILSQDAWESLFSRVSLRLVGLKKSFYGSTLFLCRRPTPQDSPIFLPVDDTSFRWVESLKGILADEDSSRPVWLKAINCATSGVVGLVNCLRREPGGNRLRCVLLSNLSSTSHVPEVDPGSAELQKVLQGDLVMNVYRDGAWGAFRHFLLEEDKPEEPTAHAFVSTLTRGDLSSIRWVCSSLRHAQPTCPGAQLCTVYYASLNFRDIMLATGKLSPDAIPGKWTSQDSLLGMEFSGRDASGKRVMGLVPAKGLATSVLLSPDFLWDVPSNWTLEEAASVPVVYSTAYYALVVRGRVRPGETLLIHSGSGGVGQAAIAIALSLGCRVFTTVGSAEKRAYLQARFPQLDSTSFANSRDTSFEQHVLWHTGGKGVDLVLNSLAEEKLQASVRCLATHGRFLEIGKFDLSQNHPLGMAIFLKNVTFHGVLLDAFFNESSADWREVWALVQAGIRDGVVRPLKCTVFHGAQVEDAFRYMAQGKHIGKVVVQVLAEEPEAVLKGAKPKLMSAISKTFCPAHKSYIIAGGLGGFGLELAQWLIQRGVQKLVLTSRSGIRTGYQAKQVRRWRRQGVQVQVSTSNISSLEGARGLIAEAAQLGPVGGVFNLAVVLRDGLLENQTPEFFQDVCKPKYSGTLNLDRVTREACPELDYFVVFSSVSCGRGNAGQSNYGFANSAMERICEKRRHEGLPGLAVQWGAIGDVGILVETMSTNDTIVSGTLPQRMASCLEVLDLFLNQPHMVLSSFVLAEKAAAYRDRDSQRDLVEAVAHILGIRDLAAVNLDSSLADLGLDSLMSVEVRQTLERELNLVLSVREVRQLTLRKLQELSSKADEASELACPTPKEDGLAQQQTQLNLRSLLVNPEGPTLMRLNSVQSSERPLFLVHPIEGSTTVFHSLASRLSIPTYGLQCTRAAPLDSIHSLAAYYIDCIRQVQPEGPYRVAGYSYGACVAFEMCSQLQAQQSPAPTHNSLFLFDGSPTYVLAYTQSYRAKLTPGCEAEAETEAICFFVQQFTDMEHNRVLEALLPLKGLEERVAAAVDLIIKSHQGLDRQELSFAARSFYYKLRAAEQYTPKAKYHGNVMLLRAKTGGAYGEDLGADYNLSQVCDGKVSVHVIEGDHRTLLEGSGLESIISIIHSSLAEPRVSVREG

## Clc1ccc(Nc2nnc(Cc3ccncc3)c3ccccc23)cc1
[1]
  AC50: 3.2 µM (active)
[2]
  outcome: inactive
[3]
  AC50: 2.39 µM (active)
[4]
  AC50: 4.2 µM (active)
[5]
  outcome: inactive

## C[C@]12CC[C@@H]3c4ccc(O)cc4CC[C@H]3[C@@H]1C[C@@H](O)[C@@H]2O
[1]
  outcome: inactive
[2]
  AC50: 25.8 µM (active)
[5]
  outcome: inactive

## O=C(CCCN1CCC(O)(c2ccc(Cl)cc2)CC1)c1ccc(F)cc1
[1]
  outcome: inactive
[2]
  outcome: inactive
[6]
  AC50: 9.92 µM (active)
[7]
  AC50: 79.9 µM (active)
[8]
  outcome: inactive
[9]
  AC50: 68.4 µM (active)
[10]
  AC50: 73.7 µM (active)
[11]
  AC50: 12.4 µM (active)
[12]
  outcome: inactive
[13]
  AC50: 81.2 µM (active)
[14]
  AC50: 75 µM (active)
[15]
  outcome: inactive
[16]
  AC50: 85.6 µM (active)
[17]
  AC50: 50 µM (active)
[18]
  AC50: 80.7 µM (active)

## CCCCC=O
[6]
  outcome: inactive
[19]
  outcome: inactive
[7]
  outcome: inactive
[8]
  outcome: inactive
[9]
  outcome: inactive
[10]
  outcome: inactive
[11]
  outcome: inactive
[12]
  outcome: inactive
[13]
  outcome: inactive
[14]
  outcome: inactive
[15]
  outcome: inactive
[16]
  outcome: inactive
[17]
  outcome: inactive
[18]
  outcome: inactive

## O=C(c1ccccc1)c1ccccc1
[6]
  outcome: inactive
[19]
  outcome: inactive
[7]
  outcome: inactive
[8]
  outcome: inactive
[9]
  outcome: inactive
[10]
  outcome: inactive
[12]
  outcome: inactive
[13]
  outcome: inactive
[14]
  outcome: inactive
[15]
  outcome: inactive
[16]
  outcome: inactive
[17]
  outcome: inactive
[18]
  outcome: inactive

## Cc1[nH]nc2c1N=C(c1ccccc1Cl)c1cc([N+](=O)[O-])ccc1N2
[6]
  AC50: 7.35 µM (active)
[19]
  outcome: inactive
[7]
  outcome: inactive
[8]
  AC50: 1.22 µM (active)
[9]
  AC50: 16.1 µM (active)
[10]
  AC50: 9.1 µM (active)
[11]
  AC50: 81.8 µM (active)
[12]
  AC50: 12.9 µM (active)
[13]
  AC50: 5.4 µM (active)
[14]
  AC50: 88.8 µM (active)
[15]
  AC50: 12.6 µM (active)
[16]
  AC50: 0.742 µM (active)
[17]
  AC50: 3.26 µM (active)
[18]
  AC50: 31.9 µM (active)
